Compounds without any hit were thinned out: in the full panel of roughly 83,000, 20% have a hit.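 Single-dose data. Exposure time 48 hours. Values below 10 considered active.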 Unmarked numbers belong to inactive results. Active and inactive are the calls of the source.
How the values were obtained:
Experiment in all cases: NCI-60 one-dose screen, 48 h (100 = growth as untreated, 0 = no growth, -100 = all killed)
Settings in all cases: 10 µM unless noted
[1] = test system: T-47D breast
[2] = test system: BT-549 breast
[3] = test system: MDA-MB-435 melanoma
[4] = test system: SW-620 colon
[5] = test system: MCF7 breast
[6] = test system: HCT-116 colon
[7] = test system: HCC-2998 colon
[8] = test system: KM12 colon

Structure (SMILES) | growth [1] | growth [2] | growth [3] | growth [4] | growth [5] | growth [6] | growth [7] | growth [8]
Cc1nc(Nc2ccc(N)cc2)c2ccccc2n1 | 101% | 104% | 64.6% | 99% | 75.8% | 95.3% | 104% | 98.3%
C=CCO[C@H]1CO[C@H]2[C@@H]1OC[C@@H]2Oc1ccc(Nc2ccnc(Nc3ccc(O[C@H]4CO[C@H]5[C@@H]4OC[C@@H]5OCC=C)c(Cl)c3)n2)cc1Cl | -39.7% (active) | 32.7% | -88.4% (active) | -58.9% (active) | -71.1% (active) | -29.7% (active) | -93.3% (active) | -72.1% (active)
CN1CCN(c2ccc3nc(/N=C/c4ccc5sc(-c6ccc([N+](=O)[O-])cc6)nc5c4)sc3c2)CC1 | 96% | 92.4% | 102% | 116% | 94.7% | 107% | 101% | 105%
CCCCC1COc2cccc3c(SCC(=O)N(C)c4cccc(Cl)c4)cc[n+]1c23 (stereo not drawn) | 107% | 107% | 120% | 110% | 94.3% | 104% | 104% | 103%
COc1ccc(-c2nnc(SCC(=O)NC3=NN=C(c4ccccc4)CS3)o2)cc1 | 78.4% | 104% | 97.1% | 98.3% | 102% | 94.2% | 105% | 102%
Nc1ccc(-c2cc3c(Nc4ccc(OCc5cccc(F)c5)c(Cl)c4)ncnc3s2)cc1 | 15.4% | 61.2% | 43.8% | 74.1% | 26.2% | 50.7% | 38.6% | 24%
O=C(Nc1ccccn1)[C@H](O)[C@@H](O)C(=O)N1CCOCC1 | 100% | 114% | 111% | 110% | 110% | 99.3% | 116% | 108%
C=CCOc1cccc(/C=C2\SC(=Nc3ccc(O)cc3)NC2=O)c1 | 60.9% | -16.3% (active) | -45.2% (active) | 23.4% | 7.91% (active) | 5.94% (active) | 10.6% | 6.22% (active)
COc1ccc(-c2nc3sccn3c2/C=C/C(=O)c2c[nH]c3ccccc23)cc1 | 56.1% | 59.1% | 88.9% | 100% | 69.8% | 69.5% | 67.4% | 76.8%
O=C1C2=C(CCN(Cc3ccccc3)C2)N2CCN=C2N1Cc1ccc(F)cc1F | 33.4% | 34.6% | 32.3% | 40.9% | 30.1% | 23.3% | 34.3% | 44.7%
COc1ccc(/C(C)=C(\c2ccc(Cl)cc2)c2ccc(OCCN3CCCCCC3)cc2)cc1F | 53.6% | 66.3% | 52.4% | 20.3% | 24.1% | 22.9% | 36.9% | 23%
CCCN1CCN(c2ccc3nc(-c4ccc5nc(-c6ccc(OCC)c(OCC)c6)[nH]c5c4)[nH]c3c2)CC1 | 10.7% | -64% (active) | -88.2% (active) | -65.9% (active) | -59.5% (active) | -83.4% (active) | -79.5% (active) | -54.8% (active)
COc1cc(C2C=C(c3cccc(NC(C)=O)c3)Nc3ncnn32)cc(OC)c1OC (stereo not drawn) | 64.7% | -0.0208% (active) | -47.7% (active) | 27.6% | 18.3% | 20.3% | 24% | 15.2%
C=C(C)C1CCC(=C)C2CCC3(C)OC12/C=C(/COC(C)=O)CCC3O (stereo not drawn) | 112% | 78.6% | 98.7% | 106% | 96.8% | 103% | 106% | 117%
O=C(CC12CC3CC(CC(C3)C1)C2)NCCOCCOCCNC(=O)c1cc2c(o1)C(=O)c1ccccc1C2=O | -11.8% (active) | -93.7% (active) | -97.7% (active) | -28.4% (active) | -68.4% (active) | -8.18% (active) | -86.9% (active) | -23.9% (active)
CCOC(=O)c1nnn(C(Cc2ccccc2Cl)C(=O)OCC)c1C (stereo not drawn) | 97.6% | 107% | 105% | 98% | 104% | 100% | 109% | 102%
CCOC(=O)c1c(C)[nH]c(C(=O)CCC(=O)OC)c1C | 101% | 84.5% | 103% | 108% | 98% | – | 99.2% | 103%
CC(C)CCC[C@@H](C)[C@H]1CCC2C3=CCn4c(=O)ccc(=O)n4C3CC[C@@]21C (stereo partly drawn) | -75.2% (active) | -30.9% (active) | -87.1% (active) | -65.5% (active) | -92.5% (active) | – | -93.1% (active) | -97.5% (active)
CCCc1cc(=O)oc2c3c(c4c(c12)OC(C)(C)C=C4)O[C@@H](C)[C@H](C)C3=O | 41.5% | 68.7% | 96.2% | 71.6% | 56.4% | 35.8% | – | 70.4%
COc1ccc(-c2cn(-c3cccc(C(=O)/C=C/c4cc(OC)c(OC)c(OC)c4)c3)c(=O)[nH]2)cc1 | -9.54% (active) | 139% | -9.22% (active) | -50.7% (active) | -34.5% (active) | -91.9% (active) | – | -62.6% (active)
CN(C)c1ccc2cc(-c3ccccc3F)c(N)nc2c1 | 27.1% | 25.5% | -9.25% (active) | 30% | 27% | 22.4% | 54.3% | 26%
COc1cc2nc(Nc3ccc(F)cc3)nc(N)c2cc1OC | 83.2% | 93.9% | 96.2% | 103% | 82.9% | – | 113% | 94.7%
O=C1Nc2ccccc2SC1C1SC(=S)N(Cc2ccccc2)C1=O (stereo not drawn) | 24.1% | 42.4% | 0.237% (active) | 20.9% | 17.8% | – | 136% | -48.5% (active)
CN1CCN(c2ccc(Nc3ncc(Cl)c(NC[C@@H]4CCCO4)n3)cc2)CC1 | 62.2% | 33.3% | 44% | 7.44% (active) | 9.61% (active) | 4.74% (active) | 60.7% | 9.71% (active)
CC(=O)c1ccc2c(c1)CCN2 | 105% | 106% | 111% | 113% | 98.3% | 100% | – | 110%
O=C1CC(c2ccc3c(c2)OCO3)Nc2cc3c(cc21)OCO3 (stereo not drawn) | 59.5% | 32.7% | -34.6% (active) | 25.1% | 13.9% | – | 17.6% | 15.2%
CCOC(=O)c1ccc(NC(=O)CCCN(CC)CC)cc1 | 92.6% | 83.1% | 108% | 110% | 96% | 87.3% | 102% | 104%

Source: PubChem BioAssay (NCI)
